High-throughput results deposited in PubChem by National Center for Advancing Translational Sciences (NCATS).
3T3 cytotox: NIH 3T3 cell cytotoxicity. NIH 3T3 viability, CellTiter-Glo ATP luminescence, 48-72 h. Potency, µM (titrated, usually from 96.7 µM), inactives show at the highest dose activity change, negative = cytotoxicity, most hits filed as inhibitors. actives 4.3% (n = 94,000). AID 1345082; further: nearly all actives have a fitted effect of over 55% in size
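Viability of NIH 3T3 cells after 48 or 72 hr compound treatment at 37 °C was assessed by CellTiter-Glo, with luminescence imaged following a 10 min room-temperature step.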
SNCA viab count: counter-screen for SNCA expression inhibitors: cell viability; HEK-293-SNCA-luc viability, GF-AFC fluorescence, 24 h; Potency, µM (doses to about 57.1 µM), for inactives: at the top dose activity change, negative = cytotoxicity, hits mostly cytotoxic; AID 1671193; actives 0.12% (n = 150,000);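 further: 0% = DMSO-treated cells and -100% = medium-only wells without cells; nearly all actives have a fitted effect of over 30% in size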
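HEK-293-SNCA-luc cells (1500/well) plated 24 h, then exposed 24 h to a dilution series; GF-AFC added 30 min at 37C, fluorescence 405/540 nm; normalised to medium-only and DMSO wells, Hill fit.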
NPR1 antag: human Npr1 receptor antagonism; P16066; HEK293 hNpr1 GloSensor cGMP, ANP-stimulated luminescence; Potency, µM (series often up to 46.3 µM), for inactives: at the top dose activity change, negative = inhibition, most hits filed as inhibitors; actives 1.6% (n = 76,000); AID 1347048; calls by dose curve; further: nearly all actives have a fitted effect of over 60% in size
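HEK293 cells stably expressing human Npr1 and cGMP GloSensor pGS-40F, loaded 2 h with 2% GloSensor reagent, given compound 30 min at room temperature. Luminescence read before and 20 min after 0.1 nM hNppA.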
HEK293 tox: kills HEK 293 cells; HEK 293 viability, ATP luminescence (CellTiter-Glo), 48-72 h; actives 6.6% (n = 94,000); AID 1345083; Potency, µM (top dose mostly 115 µM), inactives show top-dose activity change, negative = cytotoxicity, usual class: inhibitors; further: nearly all actives have a fitted effect of over 60% in size
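ATP-coupled CellTiter-Glo luminescence served as viability read-out, recorded 10 min after reagent addition at room temperature. HEK 293 cells, 250 cells/well, had been incubated with pintool-transferred compound for 48 or 72 hr at 37 degree Celsius.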
SNCA expr inh: reduces expression of the alpha-synuclein gene | HEK-293 SNCA-luciferase knock-in, luminescence, 24 h | Potency, µM (titrated, usually from 57.2 µM), without a hit: top-dose activity change, negative = inhibition, most hits filed as inhibitors | actives 0.17% (n = 140,000) | AID 1671194;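 further: plate controls were DMSO cells for no effect and cell-free wells for full effect; nearly all actives have a fitted effect of over 45% in size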
FLuc inh: Photinus pyralis luciferase inhibition. purified P. pyralis luciferase, luminescence, biochemical. Potency, µM (top dose mostly 115 µM), usual class: inhibitors. actives 2.5% (n = 76,000). AID 1347043; further: nearly all actives have a fitted effect of over 65% in size
Target sequence (P08659 whole entry, looked up): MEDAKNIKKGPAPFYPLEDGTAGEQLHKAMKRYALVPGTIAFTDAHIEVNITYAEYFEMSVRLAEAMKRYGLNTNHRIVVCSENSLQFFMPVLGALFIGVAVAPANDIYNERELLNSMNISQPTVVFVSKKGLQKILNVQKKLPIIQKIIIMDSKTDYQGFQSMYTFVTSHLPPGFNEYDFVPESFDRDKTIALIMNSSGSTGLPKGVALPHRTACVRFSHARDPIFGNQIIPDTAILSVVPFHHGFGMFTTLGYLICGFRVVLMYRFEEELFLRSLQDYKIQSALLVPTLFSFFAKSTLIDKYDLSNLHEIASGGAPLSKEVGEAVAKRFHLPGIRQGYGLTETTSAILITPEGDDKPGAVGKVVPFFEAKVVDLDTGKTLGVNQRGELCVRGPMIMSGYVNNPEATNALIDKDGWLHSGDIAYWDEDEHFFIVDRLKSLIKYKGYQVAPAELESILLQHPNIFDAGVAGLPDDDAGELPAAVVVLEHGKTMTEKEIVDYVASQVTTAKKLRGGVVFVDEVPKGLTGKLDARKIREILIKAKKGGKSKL
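FLuc 10nM, D-luciferin 10uM, ATP 10uM, Mg acetate 10mM, Tris acetate pH 7.5, Tween/BSA; cpd qHTS; enzyme added last; CCD luminescence.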
* hit, by the source's call; i = inactive; ? = inconclusive; . = no result given; ! = not active in a repeat; [ ] = remark or other dose. An excerpt weighted towards active compounds, which were near 7.4% of everything screened. Unless noted, the call rests on the fitted dose curve; in most records, active means well fitted curve in the direction sought with a large enough effect; inconclusive means small, poorly fitted or top-dose-only effect, or another doubt; inactive means no such curve, though single readings can be large; an effect the other way counts as inactive or inconclusive. Unless noted, on the % scale 0 is the no-effect control and ±100 the full control effect; potency means the concentration at half of the fitted maximal effect.

SMILES | 3T3 cytotox | SNCA viab count | NPR1 antag | HEK293 tox | SNCA expr inh | FLuc inh
COc1cccc(Nc2cc3c(cn2)NCCN(Cc2ccccc2)C3)c1 | ? | -10%[87.6 µM] | -21%[70.6 µM] | 89µM* | -4%[87.6 µM] | i
COc1ccc(-c2cnc3n[nH]c(-c4ccccc4C)c3n2)cn1 | ? | -15%[87.6 µM] | -9%[70.6 µM] | 32µM* | ? | i
Cc1ccccc1C(=O)N[C@H]1[C@H](O)[C@H](O)C[C@@H]1c1cccnc1 | 2%[174 µM] | 5%[87.6 µM] | 6%[70.6 µM] | -2%[172 µM] | -23%[87.6 µM] | i
Cc1ccccc1C(=O)N1CCc2c(nc3cc[nH]n3c2=O)C1 | ? | 10% | 6% | 8% | -9% | i
COc1cc(NC(=O)NC[C@H]2O[C@@H](CO)[C@@H](O)[C@H]2N2CCC(C)CC2)cc(OC)c1 | i | 5% | 1% | i | -1% | i
O=C(NC1CCCC1)c1csc(N2CCN(c3cccc(Cl)c3)CC2)n1 | ? | -27% | -19% | 35µM* | ? | i
O=C(Nc1cccnc1)c1cnc2c(c1)N(Cc1ccccc1)CCC2 | ? | 2%[87.6 µM] | -10%[70.6 µM] | ? | -2%[87.6 µM] | i
COc1cccc(CN2CCc3c(cc(C(=O)NCc4ccccn4)n3C)C2)c1 | ? | -4% | 2% | ? | -7% | i
COc1ccc(C)cc1NC(=O)Cn1cccc1-c1nc(-c2ccc3c(c2)OCO3)no1 | 40µM* | -1% | -7% | ? | 13% | i
Cn1ccnc1CN1C(=O)CO[C@H]2CN(CCCc3ccccc3)C[C@H]21 | 112µM* | -8%[87.6 µM] | -25%[70.6 µM] | ? | -19%[87.6 µM] | i
CCNC(=O)N[C@H]1C[C@@H](Cc2cc(-c3ccccc3)on2)C1(C)C | ? | -6%[87.6 µM] | -21%[70.6 µM] | ? | 71%[87.6 µM] | ?
Cc1cccc(CNC[C@H]2Cn3c(-c4ccc(Cl)cc4)cnc3CO2)n1 | -25%[174 µM] | 4%[87.6 µM] | -15%[70.6 µM] | ? | -7%[87.6 µM] | i
Cc1ccc(Nc2ccnc(N3CCCC3C(=O)NCC3CC3)n2)cc1 (stereo not given) | -8% | ? | . | 35µM* | 8% | .
O=C(Nc1cccc(Cl)c1)C1CCCN(Cc2cccc(-c3cccs3)c2)C1 (stereo not given) | ? | . | . | 40µM* | . | .
CCc1ccc(NC(=O)c2ccc(Cn3ccn4nc5c(c4c3=O)CCCC5)cc2)cc1 | ? | -4% | -19% | 20µM* | -10% | ?
O=C(Nc1ccc(F)cc1)N[C@H]1[C@H](O)[C@@H](Oc2ccccc2)[C@@H]2OC[C@H]1O2 | ? | 7%[87.6 µM] | 4%[70.6 µM] | ? | 0%[87.6 µM] | ?
COc1ccc(NC(=O)O[C@@H]2CO[C@H]3[C@@H]2OC[C@@H]3n2nnnc2SCc2ccco2)cc1 | -16% | 1% | -19% | -4% | 15% | ?
O=C(c1cccs1)N1CCCN(c2cc(-c3ccc(Cl)cc3)[nH]n2)CC1 | ? | -4% | ? | 45µM* | -27% | ?
CCOc1ccccc1N1CCN(C(=O)c2ccc3c(c2)N(C)C2CCCCN2C3=O)CC1 (stereo not given) | ? | 29%[12.5 µM] | -2% | ? | ? | i
Nc1nc2c(ncn2COC(CO)CO)c(=O)[nH]1 | . | -18% | . | . | 0.086µM*! | .
Cc1cccc(-c2noc([C@@H]3Cc4nc[nH]c4CN3C(=O)c3ccc(-c4ccccc4)cc3)n2)c1 | 20µM* | -19% | -26% | 35µM* | ? | i
Cc1ccccc1-c1cc(C(=O)NCCc2cnc[nH]2)c2c(c1)N(C)CCO2 | 100µM* | 6%[87.6 µM] | -3%[70.6 µM] | ? | -7%[87.6 µM] | i
